AmpC inh detg: inhibitors of E. coli AmpC beta-lactamase with detergent. P00811. AID 485294. Potency, µM (titrated, usually from 114 µM), actives largely listed as inhibitors. 0.041% of 370,000 active. AmpC hydrolysis of nitrocefin, absorbance 480 nm, 0.01% Triton; note: nearly all actives have a fitted effect of over 25% in size
Target sequence (P00811 whole entry, looked up): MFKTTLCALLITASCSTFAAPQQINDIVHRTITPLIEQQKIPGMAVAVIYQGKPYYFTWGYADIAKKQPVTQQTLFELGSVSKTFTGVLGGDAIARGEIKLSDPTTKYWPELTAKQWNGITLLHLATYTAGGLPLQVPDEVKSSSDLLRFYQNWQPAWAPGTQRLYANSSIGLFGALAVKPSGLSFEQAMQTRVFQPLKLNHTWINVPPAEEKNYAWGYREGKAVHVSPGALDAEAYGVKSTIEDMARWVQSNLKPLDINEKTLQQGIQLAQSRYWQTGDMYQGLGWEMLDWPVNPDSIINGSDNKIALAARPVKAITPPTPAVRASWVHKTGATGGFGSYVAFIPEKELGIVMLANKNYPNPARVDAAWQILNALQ
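AmpC (5.3 nM in the dispensed reagent) in 20 mM phosphate pH 7.0 with 0.01% (detergent screen) or 0.0001% Triton X-100 was preincubated with compounds for 15 min at room temperature. Nitrocefin was then added from an 800 uM solution, and hydrolysis was followed at 480 nm.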
AMA1-RON2 inh: disrupts binding of P. falciparum AMA1 to RON2 | AID 720542 | AlphaScreen AMA1-biotinylated RON2 peptide binding | Potency, µM (doses to about 58.2 µM), actives largely listed as inhibitors | 0.2% of 360,000 active; note: nearly all actives have a fitted effect of over 45% in size
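AMA1 (3D7) with his tag at 25 nM final met compounds first, then biotinylated RON2 peptide at 25 nM; detection used donor plus acceptor beads, 10 µg/mL apiece, read by AlphaScreen after 30 min at room temperature.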
AmpC inh no detg: blocks E. coli AmpC beta-lactamase in detergent-free assay | 0.52% of 330,000 active | P00811 | Potency, µM (series often up to 57.1 µM), usual class: inhibitors | AmpC nitrocefin hydrolysis, absorbance 480 nm, 0.0001% Triton; note: nearly all actives have a fitted effect of over 20% in size
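AmpC (5.3 nM in the dispensed reagent) in 20 mM phosphate pH 7.0 with 0.01% (detergent screen) or 0.0001% Triton X-100 was preincubated with compounds for 15 min at room temperature. Nitrocefin was then added from an 800 uM solution, and hydrolysis was followed at 480 nm.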
Pf growth 48h: P. falciparum growth inhibition at 48 hours (one generation) | 5.9% of 310,000 active | P. falciparum luciferase growth in erythrocytes, 48 h | AID 504832 | Potency, µM (titrated, usually from 28.7 µM), usual class: inhibitors
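In quantitative HTS format, infected erythrocytes bearing luciferase-reporter parasites were treated for a single generation at 37 C. Luminescence after adding detection reagent served as the growth measure.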
HCV inhibitor: HCV inhibition. 3.4% of 340,000 active. Huh7.5.1 HCVcc-Cre infection, luciferase reporter, 44 h. Potency, µM (titrated, usually from 41.8 µM), usual class: inhibitors
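Antiviral activity was scored by luciferase reporter output from cells infected with HCVcc-Cre (~0.5 moi) in presence of compound, 44 h infection period, cells seeded 1,000/well 4 h prior.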
Pf growth 96h: inhibits malaria parasite growth, 96 h; 6.9% of 320,000 active; AID 504834; Potency, µM (series often up to 28.7 µM), actives largely listed as inhibitors; P. falciparum luciferase reporter growth, 96 h
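P. falciparum expressing integrated firefly luciferase grown in erythrocytes (2% hematocrit, 0.05% parasitemia final) with compounds for 96 hours at 37 C, 5% CO2. Growth inhibition read as loss of luminescence after adding luciferase detection reagent.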
Numbers stand for hits; 0 = inactive; ? = inconclusive; - = no result shown. The list is not random: actives were taken first. Their share in the collection is about 11%. Calls come from the whole dose curve; as a rule, active = well fitted curve in the direction sought with a large enough effect; inconclusive = small, poorly fitted or top-dose-only effect, or another doubt; inactive = no such curve, though single readings can be large; an effect the other way counts as inactive or inconclusive.

SMILES	AmpC inh detg	AMA1-RON2 inh	AmpC inh no detg	Pf growth 48h	HCV inhibitor	Pf growth 96h
Cc1ccc(-c2nn(-c3cc(Cl)ccc3[N+](=O)[O-])c(=O)c3ccccc23)cc1C	?	0	0	5.2µM	0	?
Cc1cccc(C(=O)NC(NCCc2ccccc2)C(Cl)(Cl)Cl)c1 (stereo not drawn)	0	0	0	?	0	3.7µM
CC[n+]1ccc(/C=C/c2c[nH]c3ccccc23)cc1	0	0	0	0.52µM	2.8µM	?
COc1ccc(NC(=S)NNc2ccc([N+](=O)[O-])cc2S(=O)(=O)Nc2ccc(C)cc2C)cc1	0	0	0	0	14µM	?
O=C(CSc1nc2ccccc2n1Cc1ccccc1Cl)N/N=C/c1ccccc1C(=O)O	0	0	0	?	0	5.22µM
O=C(Cc1ccc([N+](=O)[O-])cc1)Nc1cccc(C(F)(F)F)c1	?	0	0	0	0	?
CCCN(C(=O)CCOc1ccc(C(C)(C)C)cc1)c1c(N)n(Cc2ccccc2)c(=O)[nH]c1=O	?	0	0	2.6µM	0	?
Cc1ccc(CNCC(O)(c2ccccc2)c2ccc(Cl)cc2)cc1 (stereo not drawn)	0	?	0	0.828µM	?	1.65µM
COc1cccc(C2C(C(=O)Nc3ccc(Cl)cc3)=C(C)Nc3c(C(=O)Nc4ccccc4)cnn32)c1OC (stereo not drawn)	0	-	-	-	-	-
COc1ccc(CCNC(=O)CCn2c(=O)c3ccccc3n(Cc3cc(C)ccc3C)c2=O)cc1OC	0	-	-	-	-	-
O=C(NCCO)c1nc(NCCO)c2ccccc2n1	?	0	0	0	0	-
COC(=O)C1=CN(CC2CCCO2)C=C(C(=O)OC)C1c1cc(OC)c(OC)c(OC)c1 (stereo not drawn)	0	0	-	?	0	4.15µM
Cc1ccc(S(=O)(=O)Nc2cc3c(cc2N2CCOCC2)n(C)c(=O)n3C)c(C)c1	0	-	-	-	-	-
COc1cc(Cl)c(S(=O)(=O)NCCN2CCOCC2)cc1Cl	0	0	0	0	0	-
CCOC(=O)CSc1cccc2cccnc12	0	0	0	?	6.3µM	0
COc1ccc(Cl)cc1NC1=NCC(C)S1 (stereo not drawn)	0	0	?	0	11.2µM	0
CCCNC(=O)CS(=O)Cc1nc(-c2ccc(OC)cc2)oc1C (stereo not drawn)	?	0	0	-	0	15µM
COc1ccc(-c2nnc(SCc3cc(=O)c4cc(C)cc(C)c4[nH]3)n2C)cc1	0	-	-	-	-	-
O=C(CS(=O)(=O)c1cccc2nsnc12)Nc1ccc(F)cc1	0	-	-	-	-	-
Cc1ccccc1C(=O)NCc1ccc2c(c1)CCN2C(=O)c1ccccc1	0	-	-	-	-	-
COc1cccc(OCC(=O)Nc2ccc(OC)c(OC)c2)c1	?	0	0	0	0.63µM	0
COc1cccc(-c2csc(N3CCN(C(=S)Nc4cccc(C)c4)CC3)n2)c1	0	0	0	?	?	?
O=C(c1cc2c(=O)n3ccccc3nc2s1)N1CCOCC1	0	0	0	0	0	5.22µM
Cc1ccc(CCNC(=O)c2ccc3nc4ccc(Cl)cc4c(=O)n3c2)cc1	?	0	0	-	0	0
CSCC[C@H](NC(=O)C(C)Oc1ccc(Cl)cc1)c1nc2ccccc2[nH]1 (stereo partly drawn)	0	0	0	?	0	6.6µM
SMILES	AmpC inh detg	AMA1-RON2 inh	AmpC inh no detg	Pf growth 48h	HCV inhibitor	Pf growth 96h
CCC(=O)N1CCc2cc(Br)cc(S(=O)(=O)CCC(=O)NCCc3ccccc3Cl)c21	0	-	-	-	-	-
O=C(O)c1sccc1SCc1ccc(Cl)c(Cl)c1	0	0	0	0	0	0
Cn1c(NC(=O)CC(C)(C)C)cc(=O)n(C)c1=O	0	0	0	0	0	?
NC(=O)C1(N2CCCCC2)CCN(Cc2nc3ccccc3c(=O)[nH]2)CC1	0	0	0.32µM	?	0	0
CCCCCn1nc(C(=O)OCC(=O)c2c(N)n(C)c(=O)n(C)c2=O)c2ccccc2c1=O	0	0	0	0	?	0
CN(Cc1ccccc1N1CCCC1)C(=O)c1cc2cc(Cl)ccc2o1	0	?	0	?	11.2µM	?
COc1ccc(CCNC(=O)c2ccc(S(=O)(=O)N(C)c3ccccc3)cc2)cc1OC	0	0	0	?	?	?
